D2 antag: HTS Assay for Allosteric Antagonists of the Human D2 Dopamine Receptor: Primary Screen for Antagonists | HEK293 TREx D2 cells, calcium flux, dopamine EC80 | inhibition, % at 10 µM | 2% of 340,000 active | AID 485344, 2010; in the data active means inhibition above about 30%; inactive means below that, where a call was filed
Target sequence (P14416 whole entry, looked up): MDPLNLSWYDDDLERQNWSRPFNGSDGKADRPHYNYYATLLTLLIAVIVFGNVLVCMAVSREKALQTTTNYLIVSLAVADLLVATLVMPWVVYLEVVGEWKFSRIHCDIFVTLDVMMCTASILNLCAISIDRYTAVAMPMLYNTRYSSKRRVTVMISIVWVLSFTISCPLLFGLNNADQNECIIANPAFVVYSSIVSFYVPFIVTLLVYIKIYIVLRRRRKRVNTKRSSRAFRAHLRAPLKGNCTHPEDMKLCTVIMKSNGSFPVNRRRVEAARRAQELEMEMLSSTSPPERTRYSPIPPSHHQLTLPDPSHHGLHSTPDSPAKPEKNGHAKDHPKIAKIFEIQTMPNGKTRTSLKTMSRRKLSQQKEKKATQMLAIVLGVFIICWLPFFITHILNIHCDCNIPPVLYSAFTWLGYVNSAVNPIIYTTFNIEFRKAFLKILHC
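Compounds are added to dye-loaded, induced HEK293 T-REx cells coupled to calcium release via D2; after a 3 min kinetic read an EC80 dopamine stimulus is given and fluorescence is recorded for 3 more min.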
D2 ag-1: Beta-Arrestin HTS for Positive Allosteric Modulators of the Human D2 Dopamine Receptor: Agonists; D(2) dopamine receptor (Homo sapiens), P14416; DiscoveRx PathHunter D2 beta-arrestin, luminescence, 90 min; 100% = 57 uM dopamine signal; activation, % (test concentration not listed); 0.084% of 360,000 active; in the data active means activation above about 40%; inconclusive means between about 15% and that limit
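DiscoveRx PathHunter D2 beta-arrestin cells (2,100/well) attached overnight, then compound-stimulated 90 min at 37 C in HBSS/10 mM HEPES/0.1% Tween-20 buffer; beta-galactosidase complementation read by luminescence after 1 h at ambient temperature. Dopamine 57 uM final (EC100) as control.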
D2 PAM-1: HTS Assay for Positive Allosteric Modulators of the Human D2 Dopamine Receptor: Primary Screen for Potentiators. D(2) dopamine receptor (Homo sapiens), P14416. HEK293 T-REx D2, calcium flux, EC20 dopamine potentiation. potentiation, % at 10 µM. 0.34% of 340,000 active;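 active means potentiation over 3 SD above the plate norm, cut at about 30% in these data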
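Potentiation of an EC20 dopamine calcium response is measured in a force-coupled, tetracycline-inducible Hek293 Trex D2 line. Compound-only kinetic reads over 180 s flag agonists before dopamine addition.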
D2 PAM-2: Beta-Arrestin HTS for Positive Allosteric Modulators of the Human D2 Dopamine Receptor: Potentiators; 0.23% of 360,000 active; DiscoveRx D2 beta-arrestin cells, luminescence, 90 min; 100% = 57 uM dopamine signal; potentiation, % (no concentration beside the values); in the data active means potentiation above about 50%; inconclusive means mostly about 30% to 49%
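PathHunter beta-arrestin assay in DiscoveRx D2 cells. Compounds were added with an EC20 of dopamine (50 nM final) for 90 min at 37 deg C. Luminescence was read 1 h after detection reagent, with 57 uM dopamine as the EC100 control.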
D2 ag-2: HTS Assay for Allosteric Agonists of the Human D2 Dopamine Receptor: Primary Screen for Agonists | 0.53% of 340,000 active | HEK293 T-REx D2 cells, calcium flux agonist mode | AID 485358, 2010 | activation, % at 2 µM | D(2) dopamine receptor (Homo sapiens), P14416;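 active means activation over 3 SD above normal in the single-dose calcium agonist read, cut at about 30% in these data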
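HEK293 Trex D2 cells, tetracycline-induced, o/n 30 C 5% CO2; no-wash Ca dye, RT 30–90 min; 10-cycle baseline, 23 nl cpd added, kinetic Ca read 180 s; agonist hits = positive Ca response.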
Hits are given with their value; 0 = inactive; ? = inconclusive; - = not tested or not shown. In the library only some 2.4% were active in any assay of this set; here they are far more common.

SMILES | D2 antag | D2 ag-1 | D2 PAM-1 | D2 PAM-2 | D2 ag-2
CNc1snc(C)c1C(=O)OCC(=O)N(C)c1ccccc1 | 0 | 0 | 0 | 0 | 0
CCN1CCN(Cc2ccc(NC(=O)c3ccc(C)c(NC(=O)c4c[nH]c5cc(C(F)(F)F)ccc5c4=O)c3)cc2C(F)(F)F)CC1 | 36 | 0 | 0 | 0 | 0
S=C(NCC1CCCO1)Nc1ccc(Nc2ccccc2)cc1 (stereo unspecified) | 40.0 | 0 | 0 | 0 | 0
Cc1c(C(=O)N2CCC(C)CC2)c(S(=O)(=O)N2CCN(c3ccc(Cl)cc3)CC2)c(C)n1C | - | - | 0 | - | 0
O=C(Nc1ccc(N2CCN(Cc3ccccc3Cl)CC2)cc1)c1cccnc1 | 0 | 0 | 0 | 0 | 0
CCC(Sc1nc2c(sc3ccccc32)c(=O)n1CCc1ccc(OC)c(OC)c1)C(=O)N(CC)CC (stereo unspecified) | - | - | 0 | - | 0
COc1ccc(S(=O)(=O)N(C)CC(=O)NCc2ccco2)cc1OC | 34 | 0 | 0 | 0 | 0
Cc1ccc(Cl)cc1N1C(=O)N(Cc2ccc(C#N)cc2)c2ccccc2S1(=O)=O | - | - | 0 | - | 0
COc1ccccc1NS(=O)(=O)c1cc(C(=O)NC2CCN(Cc3ccccc3)CC2)ccc1C | - | 0 | - | 0 | -
Cc1ccccc1N(C(=O)c1ccccn1)C(C(=O)NCc1ccccc1)c1cccnc1 (stereo unspecified) | - | 0 | 36 | 0 | -
O=C(N/N=C/c1cn[nH]c1-c1ccccc1)c1ccco1 | 0 | 0 | 0 | 0 | 0
COC(=O)c1c(NC(=O)c2cc(=O)c3ccc(C)c(C)c3o2)sc2c1CCCC2 | - | - | 0 | - | 0
CCOC(=O)C1=C(C)NC(=S)N(C(C)=O)C1c1ccccc1 (stereo unspecified) | 32.1 | 0 | 0 | 0 | 0
COc1ccc(NC(=O)c2cc(-c3ccccc3OC)on2)cc1 | 32 | 0 | 0 | 0 | 0
COC(=O)c1ccc(C(=O)OC)c(NC(=O)N2CC3CCCN3c3ccccc32)c1 (stereo unspecified) | - | - | 0 | - | 0
Cc1cc(C)cc(N=c2c([N+](=O)[O-])nn(-c3ccc4c(c3)OCCO4)n2O)c1 | 0 | 0 | 0 | 0 | 0
COc1ccccc1CNC(=O)COC(=O)C1CCN(S(=O)(=O)c2ccc(C)c(C)c2)CC1 | 0 | 0 | 30 | 0 | 0
O=C(Nc1ccc(N2CCN(C(=O)c3ccco3)CC2)cc1)c1ccc([N+](=O)[O-])cc1Cl | 0 | 0 | 0 | 0 | 0
CN1C(C(=O)NCc2cccc(C(F)(F)F)c2)CC2Cn3c(nc4cc5ccccc5cc43)C21 (stereo unspecified) | 43 | 0 | 0 | 0 | 0
CCn1c(SCc2nc3sc(C(=O)O)c(C)c3c(=O)[nH]2)nc2ccccc21 | 0 | 0 | 0 | 0 | 0
CSc1nsc(SCC(=O)Nc2ccc(C(C)=O)cc2)n1 | 0 | 0 | 0 | 0 | 0
S=c1[nH]c(-c2ccccc2)cn1/N=C/c1ccc(Br)cc1 | 36.5 | 0 | 0 | 0 | 0
CC1(C)Cc2c(c(N3CCOCC3)nc3sc(C#N)c(N)c23)CS1 | 38.1 | 0 | 0 | 0 | 0
O=C1CCCc2c1cc(C(=O)O)c(=O)n2-c1ccccc1 | 0 | 0 | 0 | 0 | 0
CC(C)(C)c1ccc(NC(=O)CSc2n[nH]c(=O)n2-c2cccnc2)cc1 | 0 | 0 | 0 | 0 | 0
SMILES | D2 antag | D2 ag-1 | D2 PAM-1 | D2 PAM-2 | D2 ag-2
CCOP(=O)(OCC)C(Nc1cccc(C(F)(F)F)c1)c1ccc(C)cc1 (stereo unspecified) | 0 | 0 | 0 | 0 | 37
CC(C)CCNC(=O)C1CCC(Cn2c(=O)c3sccc3n(CC(=O)NC(C)C)c2=O)CC1 (stereo unspecified) | - | - | 0 | - | 0
Cc1nnc(SCc2cnc(-c3ccc(C(C)C)cc3)s2)n1C | 67 | 0 | 0 | 0 | 0
Cc1ccc(SCCOCCN2CCc3ccccc3C2)cc1 | 75.0 | 0 | 0 | 0 | 0
COc1ccccc1CN1CCCC(N2CCN(c3ccccc3OC)CC2)C1 (stereo unspecified) | 0 | 0 | 0 | 0 | 0
Nc1nc(Cl)nc2c1ncn2[C@@H]1O[C@H](CO)[C@@H](O)[C@H]1O | 37 | 0 | 0 | 0 | 0
CCCCSCCCNC(=O)c1ccc2c(c1)N(CC)C(=O)c1ccccc1S2=O (stereo unspecified) | 30.3 | 0 | 0 | 0 | 0
O=C(c1cc(-c2ccc(Br)cc2)n[nH]1)N1CCN(S(=O)(=O)c2ccc(Br)s2)CC1 | - | - | 0 | - | 0
O=C(Nc1ccc(F)cc1)C1(S(=O)(=O)c2ccc(Cl)cc2)CC1 | 36.9 | 0 | 0 | 0 | 0
CC(OC(=O)c1ccc([N+](=O)[O-])o1)C(=O)Nc1nc(-c2ccc(F)c(F)c2)cs1 (stereo unspecified) | 0 | 0 | 0 | 66 | 0
Cc1ccc(C(=O)Oc2oc(-c3ccccc3)nc2C=Nc2ccc(N(C)C)cc2)cc1 | 0 | 0 | 39 | 0 | 0
O=C(COC(=O)/C=C/c1ccc(Cl)cc1)Nc1ccccc1 | 0 | 0 | 41.4 | 0 | 0
COc1ccccc1CNS(=O)(=O)c1ccc2c(c1)CC(C)N2C(C)=O (stereo unspecified) | - | - | 0 | - | 0
COc1ccccc1N1C(=O)CSC1=S | 0 | 0 | 32 | 0 | 0
Cc1ccc(C(=O)c2cnc3ccccc3c2-c2ccccc2)cc1 | 0 | 0 | 31 | 0 | 0
CC(C)C(NC(=O)c1ccco1)C(=O)NCC(c1ccco1)N(C)C (stereo unspecified) | 0 | 0 | 33 | 0 | 0
CCn1cc(C(=O)NCCCN(C)c2ccccc2)c(=O)c2cc(S(=O)(=O)N(C)C)ccc21 | 0 | 0 | 54.1 | 0 | 43.2
Cn1c(=O)c2sccc2n2c(CCCC(=O)Nc3ccc(F)c(F)c3)nnc12 | - | - | 0 | - | 0
Cc1ccc(N2CCN(C(=O)c3c(C)oc4nc(C)nc(N5CCCC5)c34)CC2)c(C)c1 | - | - | 0 | - | 0
Cc1cccc(Oc2nc3ccccn3c(=O)c2/C=C(\C#N)c2nc3ccccc3s2)c1C | - | - | 0 | - | 0
Cc1ccc2[nH]c3c(c2c1)CCCC3=O | 0 | 0 | 0 | 0 | 0
CCn1cc(S(=O)(=O)c2ccc(OC)cc2)c(=O)c2cc(F)c(N3CCC(C)CC3)cc21 | - | - | 0 | - | 0
NC1=C(Cl)C(=O)c2ccccc2C1=O | - | 0 | - | 51.2 | -
COc1ccc(C(c2nnnn2C2CCCC2)N2CCC(C)CC2)cc1 (stereo unspecified) | 0 | 0 | 30 | 0 | 0
CC(NC(=O)Nc1ccc(O)cc1)(C(F)(F)F)C(F)(F)F | 0 | 0 | 0 | 118 | 0
CC(C(=O)Nc1ccc(OCc2ccccc2)cc1)N1CCCC1 (stereo unspecified) | 0 | 0 | 0 | 0 | 0
CC(C)c1nnc(NC(=O)C2CCCN2C(=O)Nc2ccccc2F)s1 (stereo unspecified) | 38.0 | 0 | 0 | 0 | 0

Bioassay records from PubChem.
